V-ATPase pH: alters yeast V-ATPase proton transport | S. cerevisiae, pHLuorin cytosolic pH fluorescence | 350,000 tested, 0.37% active | response, % at 10 µM; in the data active means response mostly above about 7.3%, no sharp cut-off; inactive means mostly below about 5.4%; further: actives read high
ADAM10 inh: inhibitors of human ADAM10; recombinant ADAM10, EDANS/DABCYL FRET peptide cleavage, 3 h; inhibition, % at 7 µM; 370,000 tested, 0.62% active;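 active means inhibition above a per-campaign cutoff equal to the mean of compounds falling between control-based bounds plus 3 SD, cut at about 20% in these data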;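 further: 0% = DMSO wells while the 100% control is not disclosed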
ADAM17 inh: inhibits human ADAM17; P78536; inhibition, % at 6.95 µM; 370,000 tested, 0.83% active; recombinant ADAM17, EDANS/DABCYL FRET peptide cleavage;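 active means inhibition above the mean of compounds lying between control limits plus 3 SD, set per campaign, cut at about 8.5% in these data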;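 further: 0% = DMSO-only wells as the low control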
proKLK7 act: activators of human kallikrein-7 zymogen; P49862; purified proKLK7, EDANS-DABCYL substrate fluorescence; 100% is mature enzyme control, 0% vehicle; activation, % at 7 µM; 370,000 tested, 0.9% active; AID 652039;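 active means activation above the mean of all tested compounds plus 3 SD, computed per campaign excluding outliers beyond control limits, cut at about 13% in these data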
Target sequence (P49862 whole entry, looked up): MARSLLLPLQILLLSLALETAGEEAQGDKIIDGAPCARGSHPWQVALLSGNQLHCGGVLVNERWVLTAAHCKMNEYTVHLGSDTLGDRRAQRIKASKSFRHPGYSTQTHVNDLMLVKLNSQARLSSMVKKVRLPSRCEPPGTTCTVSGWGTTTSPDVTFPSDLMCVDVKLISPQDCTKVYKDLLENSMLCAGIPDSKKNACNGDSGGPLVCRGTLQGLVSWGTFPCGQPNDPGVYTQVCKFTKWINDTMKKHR
* marks the source's active call; other numbers are inactive results; i = inactive; / = no result shown. In the library only some 2.3% were active in any assay of this set; here they are far more common.

SMILES	V-ATPase pH	ADAM10 inh	ADAM17 inh	proKLK7 act
OCc1ccccc1OCc1ccccc1	/	-4	-2	0
CCCCOc1ccc(C(=O)NC2CCCCN(C(C)C)C2=O)cc1 (stereo unspecified)	/	-12	-2	0
O=C(COc1cccc(NC(=O)c2ccco2)c1)c1ccc(F)cc1	19*	7	3	0
CC1(C)CC(=O)C2=C(C1)NC(=O)CC2	/	-19	-6	0
CC1(C)CC(=O)C2=C(C1)OC1=C(C2)C(=O)CC(C)(C)C1	146*	-5	-2	0
COc1ccccc1Cc1c(-c2cccc(Cl)c2)nc2c3ccccc3ccn12	/	-9	-1	0
COC(=O)[C@H](CC(C)C)N1Cc2nnn(Cc3ccccc3)c2-c2ccccc2S1(=O)=O	/	8	5	-1
CCN(CC)Cc1cc(Nc2c3ccccc3nc3c4ccccc4n(C)c23)cc(CN(CC)CC)c1O	-5	-325	-93	23*
C#CCNc1cccc2c1S(=O)(=O)N[C@H](C)CO2	/	-11	-4	0
CCc1ccc(NCCC(=O)c2ccc(Br)cc2)cc1	14.8*	/	/	/
COc1ccc(-c2noc(CCC(=O)N3CCN(c4ccccc4Cl)CC3)n2)cc1	1	13	7	1
COc1cc2c3nnc(-c4ccc(F)cc4)c-3cn(Cc3ccccc3)c2cc1OC	6	i	-220	29*
CN(c1ccc(OCC(=O)NCCc2ccccc2)cc1)S(=O)(=O)c1ccc(Cl)cc1	3	8	2	0
O=C(NC1C2CC3CC(C2)CC1C3)C1CCCCC1 (stereo unspecified)	-1	4	8.6*	-1
CN1OC[C@@H]2CN(CC3CCCCC3)[C@H](c3ccc(-c4ccc(C#N)cc4)cc3)C[C@@H]21	/	-6	0	0
COc1ccc(CN(C(=O)Cc2c[nH]c3ccccc23)C(C(=O)NC2CCCCC2)c2ccc(C)o2)cc1 (stereo unspecified)	-2	26*	12*	1
CN(C(=O)COC(=O)c1cc(-c2ccc(Cl)s2)nc2ccccc12)C1CCS(=O)(=O)C1 (stereo unspecified)	12*	-100	-32	-20
C[C@@H]1CN(C(=O)c2nc3ccc(Cl)cn3c2CN2CCc3sccc3C2)C[C@H](C)O1	13*	-15	-5	1
COc1ccc2ccccc2c1C=NNC(=O)CN1CCN(Cc2ccccc2)CC1	/	-6	-2	0
Cc1cc(N2CCOCC2)nc(-c2ccccc2O)n1	60*	-6	-6	0
Cc1cc(C)nc(NS(=O)(=O)c2ccc(NC(=O)c3ccccc3[N+](=O)[O-])cc2)n1	3	-4	-3	0
CCN1C(=O)[C@H]2[C@@H](c3ccc(-c4ccc(F)cc4)c(OC)c3)N3CCCC[C@@]3(C(=O)OC)[C@H]2C1=O	0	7	8.6*	0
Clc1ccccc1N1CCN(Cc2c[nH]c3ccccc23)CC1	-2	3	0	0
COC(=O)C1(C(=O)OC)NOC2C(=O)N(c3ccc(Cl)cc3Cl)C(=O)C21 (stereo unspecified)	0	12	11*	0
CCC(=O)Nc1c2c(nn1-c1ccc(OC)cc1)CS(=O)C2 (stereo unspecified)	1	-14	-3	0
SMILES	V-ATPase pH	ADAM10 inh	ADAM17 inh	proKLK7 act
O=C(COc1ccccc1)NCCSCc1ccc(Cl)cc1	0	0	8.6*	-1
CC(O)(c1cccc(F)c1)c1nc(-c2cccc(F)c2)cs1 (stereo unspecified)	/	2	5	0
Cc1ccc(N2C(=O)C3C(C2=O)N2C(c4cccs4)C4C(=O)N(c5ccc(C)cc5)C(=O)C4N2C3c2cccs2)cc1 (stereo unspecified)	-3	12	13*	-2
COC(=O)C(C[N+](=O)[O-])C1=C(O)CC(C)(C)CC1=O (stereo unspecified)	/	-17	-7	1
CCOC(=O)C1=CCN(S(=O)(=O)c2ccc(Br)cc2)C1c1cccc(Cl)c1 (stereo unspecified)	/	0	2	0
COc1ccc(NC(=O)/C=C/c2cc(Br)ccc2OC)cc1	4	19	4	-1
CCN(CC)CCOc1cc2c(nn1)Oc1ccccc1N2C	-1	i	-210	16*
Fc1ccc(-c2ccnc3nc(N4CCOCC4)nn23)cc1	-2	-400	-104	22*
Clc1cccc(CSc2nnc(-c3c[nH]c4ccccc34)o2)c1	-1	21*	4	1

Assay outcomes as filed in PubChem.
